What follows are molecules tested on GRK1. Conditions: concentration: 1 μM, replicates: in singlicate; n = 1.
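Also: KINOMEscan kinase panel screen.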

Row | SMILES | %Inh [%]
1 | C[C@@H]1CC[C@H](C(=O)NC2CCCCC2)CN1c1cc(-c2ccc3c(N)n[nH]c3c2)nc(N)n1 [GSK2291363] | 0
2 | Cc1nc(N(C)[C@H]2CN(C(=O)CC#N)CC[C@H]2C)c2cc[nH]c2n1 | 0
3 | Nc1nccc2scc(-c3ccc4c(c3)CCN4C(=O)Cc3ccccc3)c12 [GSK2576924] | 4
4 | COc1cc(OC)cc(-c2cc3cnc(N)nc3nc2NC(=O)NC(C)(C)C)c1 | 13
5 | O=C(Nc1n[nH]c2cc(-c3ccccc3F)ccc12)C1CC1 [SB-733371] | 12
6 | CCCNC(=O)Nc1ccc(Oc2ncnc3ccn(C)c23)cc1 | 24
7 | COc1cc2ncn(-c3cc(OCc4ccncc4Br)c(C(N)=O)s3)c2cc1OC [GW854278] | 0
8 | Cc1nn2c(=O)cc(N3CCOCC3)nc2n1Cc1cccc(Cl)c1Cl [GSK2342769] | 3
9 | Cc1c(Cn2c(C)nn3c(=O)cc(N4CCO[C@H](C)C4)nc23)cccc1C(F)(F)F [GSK2373690] | 0
10 | COc1cc2nccc(Nc3ccc(OCc4ccc(NC(C)=O)cc4)cc3)c2cc1OC.Cl [GW440135] | 22
11 | Cc1cccc(-c2nc(Nc3ccc4c(cnn4C)c3)c3ccccc3n2)n1 [GW876731] | 1
12 | CCCC(=O)Nc1n[nH]c2ncc(-c3cccc4ccccc34)cc12 [SB-642057] | 0
13 | FC(F)(F)c1ccc(-c2ncn(CCCN3CCOCC3)c2-c2ccncc2)cc1 [SB-217780] | 12

Reference: publication PMC5540273 (PLoS ONE, 2017)
